Data taken from PMC4336329 (PLoS ONE, 2015).
In all, about 310,000 compounds went through this assay and about 14,000 (4.5%) showed an effect of 50% or more. Effects have a minus sign here. What follows is part of a selection rich in strong results, with near analogues and random picks from the rest.

Target: human ether-à-go-go-related gene (hERG) potassium channel (human, UniProt Q12809)
Assay: primary screen, population patch clamp on CHO cells stably expressing hERG; higher = less effect of the substance
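Note: peak tail current of the secondary pulse compared with the same well before compound.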

Sequence of human ether-à-go-go-related gene (hERG) potassium channel (Q12809 whole entry, looked up): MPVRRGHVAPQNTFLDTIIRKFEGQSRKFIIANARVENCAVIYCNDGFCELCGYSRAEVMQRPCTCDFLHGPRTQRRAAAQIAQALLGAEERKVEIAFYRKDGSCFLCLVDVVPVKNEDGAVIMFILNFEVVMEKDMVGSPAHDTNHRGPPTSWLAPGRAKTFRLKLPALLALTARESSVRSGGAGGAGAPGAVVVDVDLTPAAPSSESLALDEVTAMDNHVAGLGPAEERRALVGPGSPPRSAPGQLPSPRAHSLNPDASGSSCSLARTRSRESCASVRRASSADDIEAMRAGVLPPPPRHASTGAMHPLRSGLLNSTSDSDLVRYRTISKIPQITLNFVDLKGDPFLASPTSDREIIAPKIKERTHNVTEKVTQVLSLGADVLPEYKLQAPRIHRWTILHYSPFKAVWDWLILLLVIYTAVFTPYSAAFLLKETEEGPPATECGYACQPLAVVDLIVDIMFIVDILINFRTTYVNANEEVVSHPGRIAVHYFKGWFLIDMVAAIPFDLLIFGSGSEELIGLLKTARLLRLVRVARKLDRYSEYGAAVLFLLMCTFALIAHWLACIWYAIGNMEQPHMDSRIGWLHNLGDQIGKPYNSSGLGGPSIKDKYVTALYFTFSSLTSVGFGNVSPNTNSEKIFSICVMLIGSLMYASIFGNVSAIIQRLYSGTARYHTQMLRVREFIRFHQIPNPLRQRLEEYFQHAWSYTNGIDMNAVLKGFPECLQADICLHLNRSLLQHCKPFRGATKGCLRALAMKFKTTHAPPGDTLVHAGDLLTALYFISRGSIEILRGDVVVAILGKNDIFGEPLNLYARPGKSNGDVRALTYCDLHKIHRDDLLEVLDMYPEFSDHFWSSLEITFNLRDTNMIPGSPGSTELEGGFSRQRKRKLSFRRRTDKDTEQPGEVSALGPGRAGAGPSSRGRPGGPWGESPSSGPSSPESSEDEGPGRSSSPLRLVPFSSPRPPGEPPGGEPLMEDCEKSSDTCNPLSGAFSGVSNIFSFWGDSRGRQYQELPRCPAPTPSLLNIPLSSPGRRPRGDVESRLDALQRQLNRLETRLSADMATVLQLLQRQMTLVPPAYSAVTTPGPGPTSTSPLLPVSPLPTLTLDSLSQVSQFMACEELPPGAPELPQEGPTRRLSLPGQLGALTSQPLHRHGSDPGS

First: CSc1nnc(-c2ccc(S(=O)(=O)N3CCOCC3)cc2)n1C
Second: Cc1ccc(S(=O)(=O)N2CCN(C(=O)c3ccco3)CC2)cc1C
The “hERG current change (%, negative = inhibition) at 10uM” value of the first is lower: -25% for the first, -4.01% for the second.

First: Cc1cccc(C(=O)NCCNC(=O)c2cccnc2)c1
Second: Cc1ccc(S(=O)(=O)Nc2cccc(C(=O)NCCCN3CCOCC3)c2)cc1F
The “hERG current change (%, negative = inhibition) at 10uM” value of the first is higher: 18.6% for the first, -10.2% for the second.

Going from `COc1ccc(Nc2nc(NCc3ccco3)nc(N/N=C/c3ccccc3F)n2)cc1` to `COc1ccc(NC(=O)CSc2nnc(-c3ccccc3)n2Cc2ccco2)cc1OC`, the “hERG current change (%, negative = inhibition) at 10uM” value falls from -12.3% to -34.6%.

Going from `COc1cc(C(F)(F)F)c(C(=O)N(C)Cc2cc(Cl)cc(Cl)c2)cn1` to `COc1ccc(C(C)=O)cc1COC(=O)CNC(=O)c1ccc(Cl)cc1`, the “hERG current change (%, negative = inhibition) at 10uM” value rises from -18.9% to -4.06%.

Compared with `O=C1C(C=NCCCn2ccnc2)=C(O)c2ccccc21`, `CC(=NCCCn1ccnc1)C1=C(O)c2ccccc2C1=O` is lower in “hERG current change (%, negative = inhibition) at 10uM” value: -8.86% for the first, -68% for the second.

Going from `CCN(CC)CCCN=C(C)C1=C(O)c2ccccc2C1=O` to `CCC(O)(CC)C(=O)NN(C(=O)CCl)c1ccccc1`, the “hERG current change (%, negative = inhibition) at 10uM” value rises from -41.2% to 8.94%.

First: CCOC(=O)N1CCN(C(=O)COc2ccc(S(=O)(=O)NC3CCCCC3)cc2C)CC1
Second: CCc1ccc(-c2cc(C)no2)cc1S(=O)(=O)N1CCN(C(=O)c2ccco2)CC1
The “hERG current change (%, negative = inhibition) at 10uM” value of the first is higher: -16.9% for the first, -59.6% for the second.

Compared with `O=C(O)c1ccccc1C(=O)Nc1ccc(-n2nc(C(F)(F)F)cc2C(F)(F)F)cc1`, `CC(=O)c1ccccc1OCc1ccc(C(=O)c2ccccc2)cc1` is lower in “hERG current change (%, negative = inhibition) at 10uM” value: 12.8% for the first, -51.7% for the second.

Compared with `O=C(CSc1nnc(-c2cccs2)n1Cc1ccco1)Nc1ccc2c(c1)OCO2`, `Cc1ccc(NC(=O)CSc2nnc(-c3cccs3)n2Cc2ccco2)cc1` is lower in “hERG current change (%, negative = inhibition) at 10uM” value: -14.6% for the first, -61.6% for the second.

First: CCn1c(SCC(=O)Nc2ccc(OC)c(OC)c2)nnc1-c1cccs1
Second: COc1ccc(NC(=O)CSc2nnc(-c3cccs3)n2Cc2ccco2)cc1OC
The “hERG current change (%, negative = inhibition) at 10uM” value of the first is higher: -14.1% for the first, -60.6% for the second.

Going from `CN(C)c1ccc(NC(=O)CSc2nnc(-c3cccs3)n2Cc2ccco2)cc1` to `Cc1ccc2nc(CSc3nnc(-c4ccco4)n3-c3ccccc3)cc(=O)n2c1`, the “hERG current change (%, negative = inhibition) at 10uM” value rises from -39.4% to -21.1%.

Going from `COc1ccc(N=C2SC(CC(=O)Nc3ccccc3)C(=O)N2CCc2ccccn2)cc1` (stereo not drawn) to `COc1ccccc1OCc1ccc(C(=O)c2ccccc2)cc1`, the “hERG current change (%, negative = inhibition) at 10uM” value rises from -32.6% to 17.1%.

First: CCOC(=O)c1c(C)oc2ccc(OC(=O)c3cccs3)cc12
Second: Cc1ccc(C(=O)c2nocc2C(=O)c2cccs2)cc1
The “hERG current change (%, negative = inhibition) at 10uM” value of the first is higher: -5.96% for the first, -19.7% for the second.

Compared with `COc1ccc(C)cc1-n1nnnc1SCc1cc(=O)n2cc(C)ccc2n1`, `COc1ccc(C)cc1-n1nnnc1SCc1csc(C)n1` is higher in “hERG current change (%, negative = inhibition) at 10uM” value: -51.1% for the first, -16.2% for the second.

First: Cc1ccc2nc(CSc3nnc(-c4ccco4)o3)cc(=O)n2c1
Second: c1coc(-c2nnc(SCc3cn4ccccc4n3)o2)c1
The “hERG current change (%, negative = inhibition) at 10uM” value of the first is lower: -64.9% for the first, -29.7% for the second.

First: COc1ccc(C)cc1-n1nnnc1SCc1cn2ccsc2n1
Second: Cc1noc(C)c1CSc1nnc2ccc3ccccc3n12
The “hERG current change (%, negative = inhibition) at 10uM” value of the first is lower: -28.7% for the first, -25.1% for the second.

Going from `Oc1cccc(/C=N/c2c(-c3ccco3)nc3ccccn23)c1` to `CS(=O)(=O)O.Cc1cccc(/C=C2/C(=O)/C(=C/c3ccccc3C)C3CCC2N3C)c1` (stereo not drawn), the “hERG current change (%, negative = inhibition) at 10uM” value falls from 6.9% to 6.11%.

First: Cc1cccc(N(Cc2ccc(Cl)cc2)S(C)(=O)=O)c1
Second: CC(=O)c1ccc(OCc2ccc(C(=O)c3ccccc3)cc2)cc1
The “hERG current change (%, negative = inhibition) at 10uM” value of the first is higher: 21.1% for the first, 0.433% for the second.

First: CC1(C)CC(=O)C2=C(C1)NC(=O)C21C(C(=O)OC(C)(C)C)=C(N)Oc2ccc(Br)cc21 (stereo not drawn)
Second: Cc1cc(-c2ccc(C)c(S(=O)(=O)N3CCN(C(=O)c4ccco4)CC3)c2)on1
The “hERG current change (%, negative = inhibition) at 10uM” value of the first is higher: -13.1% for the first, -51.8% for the second.

First: O=C1CN(C(=O)CSc2ccc(-c3ccc(F)cc3)nn2)c2ccccc2N1
Second: CCOC(=O)CNC(c1ccccc1)c1cc(Br)ccc1NC(=O)CCN1CCOCC1 (stereo not drawn)
The “hERG current change (%, negative = inhibition) at 10uM” value of the first is higher: -42.5% for the first, -68% for the second.

Compared with `COC(=O)CNC(c1ccccc1)c1cc(Br)ccc1NC(=O)CCN1CCOCC1` (stereo not drawn), `NNC(=O)CNC(c1ccccc1)c1cc(Br)ccc1NC(=O)CCN1CCOCC1` (stereo not drawn) is higher in “hERG current change (%, negative = inhibition) at 10uM” value: -31.7% for the first, 3.67% for the second.
